Laboratory results as given in PubChem BioAssay AID709 (SRMLSC, 2007).
Screen size: about 65,000 compounds; about 3,600 (5.5%) were called active.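 How the source made its calls: active means at 10 µM, mean starting fluorescence two-fold or more over control wells; inactive means the rest.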 The entries come from a sample that favours actives as a whole.

Experiment: intrinsic fluorescence of library compounds, ex339/em460 – biochemical, MLSMR library, data from DPM-DC assay, artefact control, profiling panel (AID 709);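 further: signal is the first read of a kinetic run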
Conditions: compound autofluorescence, ex339/em460 nm, NADH buffer; at 10 µM; hits give high values

| SMILES | fluorescence fold increase |
| --- | --- |
| CCOC(=O)c1c(N)n(Cc2ccccc2)c2nc3ccccc3nc12 | 4.96 (active) |
| N[C@@H](Cc1c[nH]c2ccccc12)c1nnc(SCc2c(F)cccc2Cl)o1 | 1.15 (inactive) |
| CCOC(=O)c1c(C)c(C(=O)N2CCC3(CC2)OCCO3)c(C)n1CC | 1.05 (inactive) |
| OC(CNC1CCCCC1)c1ccccc1 (stereo not given) | 1.04 (inactive) |
| CCOC(=O)CC1=C(C(=O)OCC)C2(C(=O)N1)C(C(=O)OC)=C(N)Oc1ccccc12 (stereo not given) | 1.12 (inactive) |
| CN1CCN(C(=O)COc2ccc(C(C)(C)C)cc2Br)CC1 | 1.12 (inactive) |
| CC1=C(C(=O)Nc2ccccc2)SCCO1 | 1.08 (inactive) |
| CCOC(=O)c1c(-c2ccccc2)oc2ccc(OC(=O)N(C)C)cc12 | 3.72 (active) |
| CC1(C)C(c2ccccc2)=NC(c2cccnc2)=[N+]1[O-] | 1.1 (inactive) |
| O=C(c1cc(-c2ccncc2)nc2ccccc12)N1CCC2(CC1)OCCO2 | 1.11 (inactive) |
| CCC/C(=N\O)c1c[nH]c2ccccc12 | 1.08 (inactive) |
| CCc1cccc2c(C#N)cn(CC(=O)N3CCOCC3)c12 | 1.27 (inactive) |
| O=C(c1cc2nc(-c3ccccc3)cc(-c3ccccc3)n2n1)N1CCC2(CC1)OCCO2 | 2.35 (active) |
| CCOC(=O)C1=C(C)OC(N)=C(C(=O)OC)C12C(=O)Nc1ccc(Br)cc12 (stereo not given) | 1.1 (inactive) |
| COc1ccc(CCn2c(O)c(C=NC3CC3)c(=O)[nH]c2=O)cc1OC | 1.06 (inactive) |
| COc1ccc(C(=O)CC2C(=O)N(C)C(=O)N(C)C2=O)cc1 | 1.08 (inactive) |
| Cc1cccc(-n2c(C)nc3cc(C(=O)N4CCC5(CC4)OCCO5)ccc32)c1 | 1.13 (inactive) |
| COC(=O)COc1cc(C)cc2oc(=O)c3c(c12)CCCC3 | 2.2 (active) |
| CCOC(=O)C(O)(c1ccc(NC(=O)c2ccco2)c(OC)c1)C(F)(F)F (stereo not given) | 1.11 (inactive) |
| O=C(O)C1CSC(c2cccnc2)N1 (stereo not given) | 1.05 (inactive) |
